Test results published in the supplement of paper PMC10849652.
About 7,900 targets were measured; listed, in parts, are those with a hit and a random draw of the rest. About 0.6% of all pairs of compound and target were hits. Values without a mark were called inactive.

Tests used:
Experiment in all cases: log2 fold change, soluble protein after heating vs DMSO (PISA); higher = thermal stabilisation; K562 cells, 10 uM, 30 min; active = over 0.2 and 3.5 SD of the protein, either way, in both replicates (recomputed)
[1] = compound: Cc1ccc(NC(=O)c2ccc(CN3CC[C@H](N(C)C)C3)c(C(F)(F)F)c2)cc1Nc1nccc(-c2cncnc2)n1 [bafetinib]
Outline: (§1)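 K562 cells at 2×10^6 cells/mL were treated with 10 μM compound for 30 min. Aliquots were heated for 3 min across 48°C-58°C, pooled, and extracted in PBS with 0.5% NP-40 at 4°C; soluble protein was the supernatant after 21,000xg for 90 min. Soluble protein was quantified by TMTpro 16plex LC-MS/MS with channel sums equalised, and reported as log2 fold change in thermal stability against DMSO controls, with values from duplicates.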

[2] = compound: Cc1cccc(CC(=O)N2CCc3c2ccc(-c2cn(C)c4ncnc(N)c24)c3F)n1
Outline: as §1

[3] = compound: Cc1cn(-c2cc(NC(=O)c3ccc(C)c(Nc4nccc(-c5cccnc5)n4)c3)cc(C(F)(F)F)c2)cn1 [nilotinib]
Outline: as §1

[4] = compound: Cc1nc(Nc2n[nH]c3c2CN(C(=O)N[C@H](CN(C)C)c2ccccc2)C3(C)C)c2sccc2n1
Outline: as §1

[5] = compound: Cc1nc(Nc2ncc(C(=O)Nc3c(C)cccc3Cl)s2)cc(N2CCN(CCO)CC2)n1 [dasatinib]
Outline: as §1

[6] = compound: Cc1ncc(-c2ccnc(Nc3ccc(S(C)(=O)=O)cc3)n2)n1C(C)C
Outline: as §1

[7] = compound: Cn1cc(-c2ccc3c(c2)CCN3C(=O)Cc2cccc(C(F)(F)F)c2)c2c(N)ncnc21
Outline: as §1

[8] = compound: Cn1cc(-c2ccc3nnc(C(F)(F)c4ccc5ncccc5c4)n3n2)cn1
Outline: as §1

[9] = compound: Cn1cncc1[C@@](N)(c1ccc(Cl)cc1)c1ccc2c(c1)c(-c1cccc(Cl)c1)cc(=O)n2C [tipifarnib]
Outline: as §1

[10] = compound: FC(F)(F)c1ccc(/C=C/c2nc(COc3ccc(CCCCn4ccnn4)cc3)co2)cc1 [mubritinib]
Outline: as §1

Chain of UniProt Q8NEZ4 (Q8NEZ4 whole entry, looked up): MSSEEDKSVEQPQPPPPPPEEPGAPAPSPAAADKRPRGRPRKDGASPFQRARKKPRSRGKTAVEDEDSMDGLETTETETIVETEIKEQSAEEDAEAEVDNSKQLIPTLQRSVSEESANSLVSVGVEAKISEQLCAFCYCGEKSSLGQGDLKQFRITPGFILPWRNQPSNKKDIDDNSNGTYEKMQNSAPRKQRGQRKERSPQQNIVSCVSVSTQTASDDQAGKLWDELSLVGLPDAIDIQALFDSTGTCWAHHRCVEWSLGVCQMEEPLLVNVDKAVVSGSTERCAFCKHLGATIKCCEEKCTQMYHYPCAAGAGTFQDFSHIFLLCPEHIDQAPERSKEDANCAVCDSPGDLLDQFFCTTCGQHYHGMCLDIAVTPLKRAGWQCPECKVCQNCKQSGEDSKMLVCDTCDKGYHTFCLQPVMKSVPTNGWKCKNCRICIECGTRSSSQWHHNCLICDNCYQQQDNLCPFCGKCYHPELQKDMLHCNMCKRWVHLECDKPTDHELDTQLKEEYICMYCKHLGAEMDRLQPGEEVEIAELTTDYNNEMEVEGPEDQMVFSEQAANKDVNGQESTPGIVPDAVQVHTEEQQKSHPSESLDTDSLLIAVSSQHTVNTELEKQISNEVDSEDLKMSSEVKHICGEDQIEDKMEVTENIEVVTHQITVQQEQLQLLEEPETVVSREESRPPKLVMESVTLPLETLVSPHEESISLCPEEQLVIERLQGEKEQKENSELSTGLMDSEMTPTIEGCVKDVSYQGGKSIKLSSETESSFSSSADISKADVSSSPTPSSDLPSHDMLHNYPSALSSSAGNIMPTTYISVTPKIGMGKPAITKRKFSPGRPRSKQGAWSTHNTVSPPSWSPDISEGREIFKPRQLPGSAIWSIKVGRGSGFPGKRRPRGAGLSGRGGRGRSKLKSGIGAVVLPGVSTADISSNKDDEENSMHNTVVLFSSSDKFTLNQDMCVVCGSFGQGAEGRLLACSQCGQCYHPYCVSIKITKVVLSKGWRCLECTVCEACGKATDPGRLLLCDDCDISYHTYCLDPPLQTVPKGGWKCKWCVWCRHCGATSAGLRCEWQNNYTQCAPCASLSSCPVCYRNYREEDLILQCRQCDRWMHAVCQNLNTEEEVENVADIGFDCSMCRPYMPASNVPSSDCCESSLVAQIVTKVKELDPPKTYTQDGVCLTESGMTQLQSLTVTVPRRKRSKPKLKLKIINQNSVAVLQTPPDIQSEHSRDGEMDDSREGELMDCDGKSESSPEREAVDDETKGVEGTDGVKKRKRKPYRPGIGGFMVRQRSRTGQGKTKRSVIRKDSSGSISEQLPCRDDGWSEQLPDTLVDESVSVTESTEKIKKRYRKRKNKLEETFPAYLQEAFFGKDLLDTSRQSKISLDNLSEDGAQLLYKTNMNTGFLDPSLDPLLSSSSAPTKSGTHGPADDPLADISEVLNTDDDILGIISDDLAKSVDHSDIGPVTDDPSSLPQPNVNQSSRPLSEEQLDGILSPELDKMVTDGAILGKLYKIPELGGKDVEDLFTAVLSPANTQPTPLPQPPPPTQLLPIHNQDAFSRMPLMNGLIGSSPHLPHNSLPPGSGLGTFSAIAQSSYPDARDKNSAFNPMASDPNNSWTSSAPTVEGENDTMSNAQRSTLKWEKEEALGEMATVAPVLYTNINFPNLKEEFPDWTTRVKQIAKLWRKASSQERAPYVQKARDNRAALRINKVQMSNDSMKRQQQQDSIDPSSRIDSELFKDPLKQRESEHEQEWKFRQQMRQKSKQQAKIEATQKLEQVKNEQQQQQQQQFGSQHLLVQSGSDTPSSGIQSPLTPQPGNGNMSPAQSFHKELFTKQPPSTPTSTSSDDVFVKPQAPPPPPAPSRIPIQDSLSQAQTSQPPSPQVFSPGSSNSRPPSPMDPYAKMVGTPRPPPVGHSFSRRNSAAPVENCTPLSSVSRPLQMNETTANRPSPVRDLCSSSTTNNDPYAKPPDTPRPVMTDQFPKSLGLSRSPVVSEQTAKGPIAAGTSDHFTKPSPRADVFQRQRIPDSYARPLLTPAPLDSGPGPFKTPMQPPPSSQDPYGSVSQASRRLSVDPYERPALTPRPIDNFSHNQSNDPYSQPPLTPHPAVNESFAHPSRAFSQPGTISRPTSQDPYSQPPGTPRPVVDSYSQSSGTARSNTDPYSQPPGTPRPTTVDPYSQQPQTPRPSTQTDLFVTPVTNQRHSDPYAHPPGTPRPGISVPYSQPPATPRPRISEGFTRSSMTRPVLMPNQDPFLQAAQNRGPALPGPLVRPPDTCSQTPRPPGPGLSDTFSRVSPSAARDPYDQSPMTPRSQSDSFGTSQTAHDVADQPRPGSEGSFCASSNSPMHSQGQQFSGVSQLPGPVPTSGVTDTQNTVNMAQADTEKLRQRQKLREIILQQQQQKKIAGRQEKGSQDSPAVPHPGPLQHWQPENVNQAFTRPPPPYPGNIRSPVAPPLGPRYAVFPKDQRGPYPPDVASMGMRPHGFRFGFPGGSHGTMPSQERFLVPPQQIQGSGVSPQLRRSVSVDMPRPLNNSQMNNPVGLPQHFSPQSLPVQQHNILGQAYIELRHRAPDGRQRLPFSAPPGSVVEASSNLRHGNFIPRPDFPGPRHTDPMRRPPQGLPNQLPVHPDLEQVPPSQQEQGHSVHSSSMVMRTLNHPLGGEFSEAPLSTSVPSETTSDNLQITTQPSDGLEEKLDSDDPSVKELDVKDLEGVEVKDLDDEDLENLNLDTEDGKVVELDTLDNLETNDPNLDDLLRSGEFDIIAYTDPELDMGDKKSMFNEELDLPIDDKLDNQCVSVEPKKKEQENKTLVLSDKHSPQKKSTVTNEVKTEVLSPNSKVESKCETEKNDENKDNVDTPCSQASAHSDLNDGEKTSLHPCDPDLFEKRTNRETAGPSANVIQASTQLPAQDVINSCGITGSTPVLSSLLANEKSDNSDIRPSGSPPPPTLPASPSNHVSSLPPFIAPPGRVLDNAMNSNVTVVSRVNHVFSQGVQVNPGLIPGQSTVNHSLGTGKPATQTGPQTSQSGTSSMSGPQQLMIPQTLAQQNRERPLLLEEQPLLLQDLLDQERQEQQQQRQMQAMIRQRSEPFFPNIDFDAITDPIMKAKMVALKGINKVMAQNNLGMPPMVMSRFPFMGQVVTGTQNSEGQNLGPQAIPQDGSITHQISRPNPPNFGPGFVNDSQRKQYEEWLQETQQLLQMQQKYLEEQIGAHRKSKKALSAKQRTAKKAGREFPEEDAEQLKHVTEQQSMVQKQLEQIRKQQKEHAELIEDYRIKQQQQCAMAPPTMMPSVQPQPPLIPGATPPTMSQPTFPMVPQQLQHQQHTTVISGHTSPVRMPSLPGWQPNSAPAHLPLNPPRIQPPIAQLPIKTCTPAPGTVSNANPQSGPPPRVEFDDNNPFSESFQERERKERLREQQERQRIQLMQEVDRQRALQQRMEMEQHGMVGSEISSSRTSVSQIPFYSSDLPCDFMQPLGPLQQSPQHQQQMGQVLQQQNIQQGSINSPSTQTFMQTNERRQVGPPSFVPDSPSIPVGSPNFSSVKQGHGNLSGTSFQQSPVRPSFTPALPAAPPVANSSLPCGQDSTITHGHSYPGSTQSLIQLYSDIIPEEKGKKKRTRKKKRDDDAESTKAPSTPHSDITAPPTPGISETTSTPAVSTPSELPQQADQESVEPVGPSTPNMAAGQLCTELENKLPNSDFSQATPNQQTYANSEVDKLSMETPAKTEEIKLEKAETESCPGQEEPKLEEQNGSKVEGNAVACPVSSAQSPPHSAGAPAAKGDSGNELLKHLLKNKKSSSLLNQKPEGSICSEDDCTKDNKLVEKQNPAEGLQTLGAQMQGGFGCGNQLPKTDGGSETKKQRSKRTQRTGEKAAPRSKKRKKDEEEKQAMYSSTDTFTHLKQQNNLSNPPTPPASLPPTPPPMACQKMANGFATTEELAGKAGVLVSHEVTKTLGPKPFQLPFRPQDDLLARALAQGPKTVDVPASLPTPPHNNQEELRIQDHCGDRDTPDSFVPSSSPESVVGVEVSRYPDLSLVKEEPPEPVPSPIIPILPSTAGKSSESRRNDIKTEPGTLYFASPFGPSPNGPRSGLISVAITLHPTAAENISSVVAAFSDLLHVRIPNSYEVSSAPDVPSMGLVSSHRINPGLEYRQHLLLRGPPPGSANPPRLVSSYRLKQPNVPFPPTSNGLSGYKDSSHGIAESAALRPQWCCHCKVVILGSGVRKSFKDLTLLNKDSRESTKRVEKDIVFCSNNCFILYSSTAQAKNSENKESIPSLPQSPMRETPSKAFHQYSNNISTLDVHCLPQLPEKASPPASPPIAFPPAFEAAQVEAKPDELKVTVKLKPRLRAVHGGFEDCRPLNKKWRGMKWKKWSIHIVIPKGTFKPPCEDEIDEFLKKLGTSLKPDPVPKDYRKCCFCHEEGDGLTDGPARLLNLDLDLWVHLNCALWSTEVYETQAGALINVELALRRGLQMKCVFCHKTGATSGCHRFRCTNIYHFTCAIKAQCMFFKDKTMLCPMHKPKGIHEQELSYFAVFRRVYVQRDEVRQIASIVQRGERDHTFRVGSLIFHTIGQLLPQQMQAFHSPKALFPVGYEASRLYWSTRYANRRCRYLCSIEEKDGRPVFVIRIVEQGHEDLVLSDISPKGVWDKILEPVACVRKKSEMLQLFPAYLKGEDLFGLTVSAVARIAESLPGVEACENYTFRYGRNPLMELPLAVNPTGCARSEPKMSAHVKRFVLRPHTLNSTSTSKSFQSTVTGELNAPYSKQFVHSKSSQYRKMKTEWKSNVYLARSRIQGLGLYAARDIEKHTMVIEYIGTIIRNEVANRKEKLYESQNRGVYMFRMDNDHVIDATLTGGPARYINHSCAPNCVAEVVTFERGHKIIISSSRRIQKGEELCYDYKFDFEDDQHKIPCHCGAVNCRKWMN
Chain of UniProt Q9BQD3 (Q9BQD3 whole entry, looked up): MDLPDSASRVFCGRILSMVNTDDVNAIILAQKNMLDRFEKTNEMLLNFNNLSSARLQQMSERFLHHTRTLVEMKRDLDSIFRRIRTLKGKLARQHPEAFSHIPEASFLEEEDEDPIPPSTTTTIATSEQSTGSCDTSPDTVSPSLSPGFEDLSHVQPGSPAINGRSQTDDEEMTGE

| Target | log2 fold change [1] | log2 fold change [2] | log2 fold change [3] | log2 fold change [4] | log2 fold change [5] | log2 fold change [6] | log2 fold change [7] | log2 fold change [8] | log2 fold change [9] | log2 fold change [10] |
| --- | --- | --- | --- | --- | --- | --- | --- | --- | --- | --- |
| ILKAP (UniProt Q9H0C8) | 0.028 | 0.079 | 0.052 | -0.117 | -0.208 | 0.02 | 0.036 | 0.045 | -0.093 | 0.137 |
| IMMT isoform 4 (UniProt Q16891) | -0.119 | 0.018 | -0.038 | 0.004 | -0.019 | 0.003 | 0.015 | 0.018 | -0.03 | 0.012 |
| LYN (UniProt P07948) | 0.26 | 0.008 | 0.062 | -0.414 (active) | -0.419 (active) | -0.043 | -0.06 | 0.034 | -0.005 | -0.003 |
| LUZP1 (UniProt Q86V48) | -0.075 | -0.028 | -0.086 | -0.35 | 0.106 | 0.21 | -0.129 | -0.104 | 0.186 | -0.055 |
| INPP5B (UniProt P32019) | 0.103 | -0.059 | -0.077 | 0.001 | -0.111 | 0.014 | -0.005 | -0.032 | 0.072 | 0.018 |
| KMT2C isoform 3 (UniProt Q8NEZ4) | -0.209 | -0.041 | -0.049 | -0.093 | 0.043 | 0.001 | 0.094 | -0.215 |  | 0.083 |
| LENG8 (UniProt Q96PV6) | -0.088 | 0.112 | 0.006 | -0.036 | -0.388 | -0.146 | -0.039 | -0.031 |  | 0.032 |
| KCNK5 (UniProt O95279) | -0.31 | 0.025 |  |  | -0.472 |  | 0.139 |  | -0.183 | 0.076 |
| MASTL (UniProt Q96GX5) | 0.143 |  | 0.014 | 0.002 | -0.105 | 0.021 | -0.052 | 0.276 |  | -0.093 |
| MFSD8 (UniProt Q8NHS3) | -0.006 | -0.12 |  |  | 0.061 |  | -0.007 | 0.017 | -0.042 | -0.002 |
| MARCKSL1 (UniProt P49006) | 0.04 | -0.087 | 0.003 | 0.014 | 0.062 | 0.009 | -0.008 | -0.004 | 0.034 | 0.005 |
| LGALS8 isoform 2 (UniProt O00214) | 0.107 | 0.079 |  |  | 0.013 |  | -0.253 |  |  | -0.186 |
| IMMP1L (UniProt Q96LU5) | -0.024 |  | -0.044 | 0.059 | 0.098 | 0.03 | 0.068 | 0.071 | 0.02 | 0.048 |
| MCM10 (UniProt Q7L590) | 0.182 | -0.044 | 0.046 | -0.001 |  | -0.008 |  |  | -0.155 | 0.09 |
| KIF3B (UniProt O15066) | 0.007 | 0.122 |  |  | -0.06 |  | 0.002 | -0.048 | -0.07 | 0.115 |
| KIAA1324L (UniProt A8MWY0) | -0.099 | 0.022 | 0.042 | -0.031 | 0.025 | -0.003 | 0.022 | 0.029 | 0.047 | 0.091 |
| IL27RA (UniProt Q6UWB1) | -0.098 |  | 0.086 | -0.06 | 0.055 | -0.006 | -0.039 | -0.109 | 0.159 | 0.005 |

| Target | log2 fold change [1] | log2 fold change [2] | log2 fold change [3] | log2 fold change [4] | log2 fold change [5] | log2 fold change [6] | log2 fold change [7] | log2 fold change [8] | log2 fold change [9] | log2 fold change [10] |
| --- | --- | --- | --- | --- | --- | --- | --- | --- | --- | --- |
| MED7 (UniProt O43513) | 0.191 |  | -0.029 | -0.041 | -0.063 | 0.094 | -0.05 | 0.069 | 0.271 |  |
| INTS5 (UniProt Q6P9B9) | -0.035 |  | 0.146 | -0.08 | -0.11 | 0.167 |  | -0.003 | -0.145 | 0.23 |
| MAP4K5 (UniProt Q9Y4K4) | -0.064 | -0.001 | 0.136 | -0.093 |  | -0.116 | -0.125 | 0.019 | -0.146 | 0.022 |
| MED22 (UniProt Q15528) | -0.137 |  | 0.019 | -0.048 | -0.009 | -0.011 | 0.102 | 0.059 |  | -0.043 |
| IL10RB (UniProt Q08334) | -0.079 | -0.031 | 0.026 | 0.151 | 0.068 | 0.105 |  |  | 0.126 |  |
| MED8 isoform 2 (UniProt Q96G25) | -0.026 |  | 0.016 | -0.015 | 0.034 | -0.171 | -0.086 | 0.013 | 0.012 | -0.059 |
| MCOLN3 (UniProt Q8TDD5) | -0.03 | -0.183 | -0.289 | -0.113 |  | 0.041 |  | 0.079 | 0.072 | 0.05 |
| KXD1 (UniProt Q9BQD3) | -0.131 | 0.045 |  |  | -0.082 |  | 0.019 | 0.085 | 0.024 | 0.052 |
| LSS (UniProt P48449) | 0.393 | 0 | -0.046 | 0.047 | 0 | 0.013 | 0.145 | 0 | -0.039 | 0.193 |
| LPGAT1 (UniProt Q92604) | -0.086 |  | -0.04 | -0.128 | 0.086 | 0.048 | 0.055 | -0.082 | 0.01 | 0.067 |
| IWS1 (UniProt Q96ST2) | 0.018 | -0.022 | -0.024 | 0.092 | -0.054 | 0.311 (active) | -0.013 | 0.022 | -0.021 | 0.035 |
| MARK2 (UniProt E9PC69) | 0.116 |  | -0.007 | -0.451 | -0.158 | -0.031 | -0.038 | -0.088 | -0.215 |  |
| MELK (UniProt Q14680) | -0.06 | 0.086 | 0.033 | -1.04 (active) | -0.149 | 0.14 | -0.092 |  | 0.097 |  |
| MFSD11 (UniProt O43934) | -0.047 | -0.032 | -0.038 | 0.046 | -0.004 | -0.119 | 0.17 |  | -0.047 | 0.063 |
| ITM2B (UniProt Q9Y287) | -0.112 |  | 0.006 | -0.062 | 0.006 | 0.033 | 0.035 | -0.04 | 0.006 | 0.059 |
| METAP1D (UniProt Q6UB28) | -0.089 |  | -0.114 | 0.036 | 0.007 | 0.079 | -0.034 | -0.071 | -0.023 | 0.028 |
| LAMP2 isoform 2 (UniProt P13473) | -0.014 | -0.014 | 0.018 | -0.009 | -0.047 | 0 | 0.005 |  | 0.126 | 0.003 |
